Measurements reported in PubChem BioAssay AID595 (National Center for Advancing Translational Sciences (NCATS), 2007).
Hit rate of the full screen: of about 71,000 compounds, about 310 (0.44%) were called active. Roughly 5% stayed inconclusive and do not appear here. The sample as a whole holds a higher share of actives than the screen did. Values without a mark were called inactive. Calls come from the whole dose curve; as a rule, active = well fitted curve in either direction with a large enough effect; inconclusive = small, poorly fitted or top-dose-only effect, or another doubt; inactive = flat fitted curve, though single readings scatter.

Test system: Hsp90 C-terminal peptide / TPR2A (Hop) interaction, human
Test: qHTS Assay for Disrupters of an Hsp90 Co-Chaperone Interaction
Details: AlphaScreen TPR2A-His6 binding biotin-Hsp90 C-terminal peptide; series mostly up to 57 µM; activity change, negative = inhibition: at the top concentration
Text: NIH Chemical Genomics Center [NCGC]
NIH Molecular Libraries Screening Centers Network [MLSCN]
Hsp90 (heat shock protein 90) is the essential molecular chaperone and it accounts for 1-2% of all cytosolic proteins and is critical for the activity of diverse cellular proteins that are involved in a variety of cellular processes, including development, cell cycle, and steroid hormone signaling. Its client proteins include signaling kinases such as IGF1R, Akt, v-Src, Raf-1; regulators of cell survival such as Bcr-Abl; and transcription factors such as mutated p53, estrogen and progesterone receptors. Hsp90 has emerged as an important target for cancer treatment due to its essential role in maintaining transformation and regulating the function of oncogenic signaling proteins.
The in vivo function of Hsp90 is regulated by the binding and hydrolysis of ATP at its N-terminal. Geldanamycin binds to ATP site and inhibit Hsp90 function. Geldanamycin and its analogues are under clinical trials in cancer patients.
This domain contains the binding site for tetratricopeptide repeat (TPR) domains on HOP (Hsp Organizing Protein). TPR is a structural motif used by a significant number of cochaperones by which the in vivo function of Hsp90 is regulated. TPR2A on HOP binds specifically to MEEVD motif of the C-terminal of Hsp90.
A homogeneous AlphaScreen is developed to assess the interaction between TPR2A and MEEVD motif of the C-terminal of Hsp90 by using the isolated TPR2A domain and a synthesized 20mer Hsp90 C terminal peptide. AlphaScreen is two bead-based proximity-dependent chemical energy transfer luminescent assay platform. TPR2A-His-6 and biotinylated Hsp90 C terminal peptide will bring streptavidin donor beads and nickel chelate acceptor beads to a proximity range (less than 200 nm), and subsequently lead a chemical luminescent reaction upon exciting donor beads with 680 nm laser. Inhibition of TPR2A and MEEVD motif interaction by small molecules could attenuate or abolish this chemical luminescent reaction.
Counter screening: Biotinylated-His-6 (PerkinElmer) can be utilized as a counter screen, as it serves as a linker to bring streptavidin beads and nickel chelate beads together. The counter screen can exclude alpha screen platform false positives due to small molecules being metal chelators, biotin analogues and imidazole analogues, or due to interfering with oxygen release from donor beads. Such an assay should be utilized to qualify any activity observed in this screen.
NCGC Assay Protocol Summary:
The assay was performed on 1536-well white plate (untreated solid bottom). Liquids were dispensed by 1536-well plate washer (Kalypsys, San Diego, CA). Plates were read on EnVision (PerkinElmer, Boston, MA).TPR2A-His6 was produced using a bacteria expression system and purified using a well developed method (Ghosh et al., 2000). Hsp90 C terminal 20-mer peptide with or without an N-terminal biotin group are synthesized using automated solid phase synthesis by the Yale Keck facility. The composition of assay buffer was (in mM) 25 HEPES, 100 KCl, 2 MgCl2 and 2 DTT; 0.1% BSA and 0.01% Tween-20. TPR2A-His6 binding to biotin-Hsp90 will bring streptavidin donor beads and nickel chelate acceptor beads (PerkinElmer) together and can be measured by Alpha reading by EnVision (PerkinElmer). Free Hsp90 blocks biotin-Hsp90 binding to TPR2 and serves as a positive control in the current asssay.
The assay was performed at room temperature. All compounds were screened as titrations from […] to 46 uM final concentration. The assay was performed in 1536-well format plates (untreated white solid bottom, Corning Inc.) as follows:
Sequence,Parameter,Value,Description
1,Reagent,3 uL TPR2A-His6,Final concentration was 5nM
2,Compound,23 nL,Final titration was from 0.7 nM to 46 uM
3,Time,15 minutes,Room temperature
4,Reagent,1 uL biotin-Hsp90,With and without free Hsp90. Final concentration was 10 nM for biotin-Hsp90 and 10uM for free Hsp90.
5,Time,1 hour,Room temperature
[…]
% is set by controls: 0 for no effect and ±100 for the full control effect; potency is the fitted concentration of half-maximal effect.

Structure (SMILES) | activity change, negative = inhibition | Potency
CSc1ccc(S(=O)(=O)Nc2cccc(F)c2)cc1 | -0.401% | –
COc1cccc(N2C(=O)C3CCCN3C2c2ccc(F)cc2)c1 (stereo not given) | -1.72% | –
COc1ccc(OC)c([C@H](O)CNC(=O)CN)c1 | -3.33% [at 26 µM] | –
O=C(NCCc1ccco1)c1nn(Cc2ccccc2)c(=O)c2ccccc12 | 1.8% | –
CCC(C)(NC(=O)c1ccccn1)C(=O)NC1CCCCC1 (stereo not given) | -3.12% | –
Cc1cc(Cl)ccc1N1C(=O)CC(SCCC(=O)O)C1=O (stereo not given) | -3.29% | –
CCCCC/C=C/C=C/C=O | 0.076% | –
COc1ccc(-c2[nH]nc3c2C(c2ccncc2)C(C#N)=C(N)O3)cc1 (stereo not given) | -5.29% | –
COc1cccc(N(CC(=O)Nc2cccc(F)c2)S(C)(=O)=O)c1 | -1.99% | –
S=c1[nH]nc(SCc2ccccc2Cl)c2[nH]cnc12 | -1.97% [at 11 µM] | –
CC(=O)/C(C)=N\O | 0.893% | –
C(=C\c1ccccc1)/CSc1nnc(-c2cccnc2)n1Cc1ccco1 | -3.91% | –
C#CCCCCCCCCCCCCCCCC(=O)O | 2.03% | –
O=C(O)C1CCCN1S(=O)(=O)c1ccc2c(c1)CCC2 (stereo not given) | 0.639% | –
CC(=O)CCS(=O)(=O)c1ccc(C)c(C)c1 | -3.12% | –
O=C(Nc1c2c(nn1-c1ccc(F)cc1)CS(=O)C2)C12CC3CC(CC(C3)C1)C2 (stereo not given) | -1.88% | –
CS(=O)(=O)N1CCC2(CC1)CN(Cc1cc(C(F)(F)F)cc(C(F)(F)F)c1)C2 | 0.858% | –
C=CCn1c(COc2ccccc2F)nnc1SCC(=O)N1CC(=O)Nc2ccccc21 | -3.33% | –
OCCCNCc1ccccn1 | -9.89% [at 11 µM] | –
N=c1c2c3c(sc2ncn1N)CCCCC3 | -0.172% | –
CO[C@@H]1/C=C\O[C@]2(C)Oc3c(C)c(O)c4c(O)c(c(CN(C)C)c(O)c4c3C2=O)NC(=O)/C(C)=C\C=C[C@@H](C)[C@@H](O)[C@H](C)[C@@H](O)[C@H](C)[C@H](OC(C)=O)[C@@H]1C | -3.79% [at 11 µM] | –
CC(NC(=O)c1ccco1)C(=O)Nc1nc(-c2ccccn2)cs1 (stereo not given) | – | 10 µM (active)

Structure (SMILES) | activity change, negative = inhibition | Potency
N=C(CC(=O)Nc1ccccn1)c1ccccc1 | -0.76% [at 11 µM] | –
CCOC(=O)N1CCN(C(=O)c2cc3c(ccc4ccccc43)oc2=O)CC1 | -0.382% | –
CCOC(=O)C(CCOc1cccc(CC)c1)C(=O)OCC | – | 25.1 µM [activator] (active)
O=C(Nn1cc(C(=O)N2CCN(c3ccccc3F)CC2)c2ccccc2c1=O)c1cnccn1 | – | 3.98 µM (active)
CN(CCCNC(=O)CN1C(=O)CC(C)(C)S(=O)(=O)c2ccccc21)C1CCCCC1 | -2.54% | –
Nc1nc2c(ncn2[C@H]2CC[C@@H](CO)O2)c(=O)n1C(=O)c1ccccc1 | -4.52% [at 11 µM] | –
COC(=O)[C@@]1(Cc2ccc(OC)cc2)[C@H]2c3cc(C(=O)N4CCCC4)n(Cc4ccc(OC(F)(F)F)cc4)c3C[C@H]2CN1C(=O)c1ccccc1 | -21% | –
CS(=O)(=O)Nc1cccc(-c2cncnc2Nc2ccccc2)c1 | -4.22% | –
COc1ccc(OC)c(CN2C(=O)CCC2(C)C(=O)NC2CCCCCC2)c1 (stereo not given) | -12.8% | –
CCOc1c(OC)cc(C2C(C#N)=C(N)Oc3n[nH]c(-c4ccncc4)c32)cc1OC (stereo not given) | -6.32% | –
Cc1cnc(CNc2ncncc2-c2ccccc2Cl)cn1 | 3.83% | –
COCCn1c(=O)c(-c2cccs2)nc2cncnc21 | -3.38% | –
c1ccc(Oc2ccccc2)cc1 | -0.703% | –
COC(=O)c1ccccc1NC(=O)c1cncc(Br)c1 | 19.5% | –
O=C(c1cccc2ccccc12)N1CCN(c2ccccc2F)CC1 | 1.86% | –
O=c1[nH]c(=O)n([C@H]2C[C@H](O)[C@H](CO)O2)cc1Br | -2.56% | –
CC(C)CC1(C(=O)NCc2ccccn2)C=CCN1C(=O)c1ccccc1 (stereo not given) | -3.81% | –
c1ccc2c(Nc3ccncc3)nc(-c3ccc4c(c3)OCO4)nc2c1 | -7.62% | –
O=C(O)c1ccc(COCC(F)(F)F)cc1 | inactive | –
c1ccc2c(Nc3ccncc3)nc(-c3ccoc3)nc2c1 | -15.2% | –
CCCCNc1nc(C)nc2c1nc(-c1ccccc1)n2CCCCN(CC)CC | -3.31% | –
COC(=O)[C@@H](NC(=O)NCc1cccc(OC)c1)C(C)C | -1.2% | –

Structure (SMILES) | activity change, negative = inhibition | Potency
CCCc1cc(=O)[nH]c(SCC(=O)OCc2ccccc2)n1 | -3.02% | –
N#Cc1cccc(-c2nc3cnc(N4CCNCC4)nc3n(C3CC3)c2=O)c1 | -4.38% | –
COC(=O)N1CCC[C@@]2(CCN(C(=O)NC(C)C)C2)C1 | -7.6% | –
COC(=O)[C@@]1(Cc2ccccc2)[C@H]2c3cc(C(=O)N(C)C)n(CCSCCO)c3C[C@H]2CN1C(=O)c1ccccc1 | -2.28% | –
O=C(Nc1cccc(F)c1)N1CCC2(CC1)CCN(S(=O)(=O)c1ccccc1)CC2 | inactive | –
COc1ccc2oc(=O)c(C(=O)N3CCN(c4ccccc4F)CC3)cc2c1 | -5.42% | –
CC1(C)S[C@@H]2[C@@H](NC(=O)[C@@H](N)c3ccccc3)C(=O)N2[C@H]1C(=O)O | -8.43% | –
O=C(O)CCCCC(=O)O | -1.35% | –
CCCS(=O)(=O)N1CCC(C(=O)NCCCN(C)Cc2ccccc2)CC1 | 2.07% | –
O=C(Nc1cccc(F)c1)N1CC2(CCN(C(=O)c3csnn3)CC2)C1 | 1.12% | –
COc1ccc(NC(=O)N2CC3(CCN(C(=O)c4cccn4C)CC3)C2)cc1 | -8.94% | –
C#CCN1CC(C)/C(=N/O)CC1C (stereo not given) | 0.89% | –
Cc1noc(C)c1-c1cc(NCc2cccnc2)ncn1 | -0.41% | –
COCCn1c(=O)c(CCc2ccccc2)nc2cnc(N3CCNCC3)nc21 | -2.61% | –
CC[C@H](c1ccccc1)c1cc(C(C)(C)C)cc(C(C)(C)C)c1O | 5.54% [at 11 µM] | –
CCCn1c(-c2ccc(F)cc2)nc2c(NC3CCN(Cc4ccccc4)C3)nc(C)nc21 (stereo not given) | -16.3% | –
COc1cc(C2C(C#N)=C(N)Oc3n[nH]c(-c4ccccn4)c32)cc(OC)c1OC (stereo not given) | – | 25.1 µM (active)
O=C(c1ccco1)N1CCC2(CC1)CCN(c1ncccn1)CC2 | 0.252% | –
CCCOC(=O)Nc1ccccc1C(N)=O | -3.39% | –
COc1ccccc1-c1nc(NCc2cccs2)c2ccccc2n1 | -7.25% | –
OC(CCl)CCl | -5.37% | –
CCOC(=O)c1c(NC(=O)CSc2nnc(CN3CCOCC3)n2C)sc2c1CCCC2 | -2.12% | –

Structure (SMILES) | activity change, negative = inhibition | Potency
O=C(CC(NS(=O)(=O)c1ccc(Cl)cc1)c1ccco1)NC1CCCC1 (stereo not given) | inactive | –
c1ccc2sc(SCCSc3nc4ccccc4s3)nc2c1 | 2.87% [at 11 µM] | –
CCOC(=O)c1[nH]cnc1C(=O)NC1CCCCC1 | -5.53% | –
CCCCC[C@H](O)CCCC(=O)O | -7.89% | –
O=C1c2ccccc2C(=O)C1c1ccccc1 | -2.02% [at 26 µM] | –
Oc1ccc(O)c2c(O)cccc12 | -23.2% | –
N#CCCn1c(=O)c(-c2cc(F)cc(F)c2)nc2cnc(Oc3ccccc3)nc21 | -22.8% | –
COc1ccc(C(=O)Nc2c(N)nc(SCC(=O)N3CCC(C)CC3)[nH]c2=O)cc1OC | -3.46% | –
O=C(O)C1CCN(c2ncnc3ccc(-c4ccccc4C(F)(F)F)cc23)CC1 | -3.83% | –
O=c1cc(-c2ccc(O)c(O)c2)oc2cccc(O)c12 | -19.6% | –
O=C(O)[C@@H](O)Cc1ccccn1 | -2.31% [at 11 µM] | –
c1cncc(CNc2ccnc(-c3ccc4c(c3)OCO4)n2)c1 | -6.94% | –
NC1(C(=O)OCc2ccccc2)CCCC1 | -2.78% [at 11 µM] | –
Cc1ccccc1N1CCN(S(=O)(=O)C[C@@]23CC[C@H](C[C@H]2NC(=O)[C@@H](N)CCS(C)(=O)=O)C3(C)C)CC1 | -8.53% | –
O=C(Nc1c[nH]c(=O)[nH]c1=O)Oc1ccccc1 | 1.58% [at 11 µM] | –
C=CCNC(=O)CCCOc1cccc(C)c1 | -6.77% [at 11 µM] | –
CCOc1ccc(C(=O)N(Cc2ccc(N(C)C)cc2)C2CCS(=O)(=O)C2)cc1 (stereo not given) | -13% | –
CCCn1nnc2sc3c(c2c1=O)CCC(C)C3 (stereo not given) | -1.67% | –
Cc1ccc(S(=O)(=O)Cn2nnnc2CN2CCN(Cc3ccc4c(c3)OCO4)CC2)cc1 | -1.83% | –
